Source: the supplement of paper PMC10338343
± gives the standard deviation.

How the values were obtained:
[1] = system: MILI (PIWIL2) piRISC loaded with L1MC piRNA (26 nt); assay: pre-steady-state target cleavage rate (min^-1); guide: L1MC piRNA 5'p-UAACUAAAUACUAUGCAAGCUGUAGG; higher = faster piRNA-guided slicing of the target;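 note: 1 nM active piRISC with 0.1 nM target library at 33 °C single turnover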
Procedure, shortened: (§1)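 Cleave-'n-Seq measured uncleaved targets by sequencing after a transcribed, DNA-blocked target RNA library […] was mixed with 1 nM active affinity-purified piRISC holding one synthetic guide, with or without 500 nM GTSF1 partner protein, at 33 °C in HEPES–potassium acetate buffer for 0–8 or 0–960 min. Counts were normalised to depth and to weakly complementary targets, three trials were pooled, and k3 was capped at 0.0001 min^-1. A burst-and-steady-state fit gave the pre-steady-state cleavage rate.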

[2] = system: EfPiwi piRISC loaded with L1MC piRNA (26 nt); assay: pre-steady-state target cleavage rate (min^-1); auxiliary factor: 500 nM Ephydatia muelleri Gtsf1; guide: L1MC piRNA 5'p-UAACUAAAUACUAUGCAAGCUGUAGG; MIWI and MILI are mouse PIWI proteins and EfPiwi is from a freshwater sponge; tags in brackets are library labels; higher = faster piRNA-guided slicing of the target
Procedure, shortened: as §1

[3] = auxiliary factor: 500 nM mouse GTSF1

| Sequence | pre-steady-state target cleavage rate [1, 3] | pre-steady-state target cleavage rate [2] | pre-steady-state target cleavage rate ([1]; auxiliary factor: none (no GTSF1)) |
| --- | --- | --- | --- |
| UCCUGGAUGUCCUUGCAUAGUAUUUGAGUUA | 0.169 ± 0.043 | 0.00517 ± 0.0037 | – |
| UCCUCCUACAGCUUGCAUAGUAAAAAGAAA | 0.075 ± 0.02 | 0.00287 ± 0.0026 | – |
| UCCUGGUACAGCUUGCAUAGUAAUUAGAUA | – | – | 0.00338 ± 0.0033 |
| UCCUGGUAGUGCUUGCAUAGUAUUUAGAAA | 0.0343 ± 0.013 | 0.00197 ± 0.0017 | – |
| UCCUCCUACAGCUUGCAUAGUAUUAGUUA | 0.273 ± 0.024 | 0.00402 ± 0.0027 | – |
| UCCUCCUACAGCUUGCAUUAGUAUUUAGUUA | 0.0229 ± 0.0088 | 0.00479 ± 0.0038 | – |
| UCCUGGAACAGCUUGCAUAGUAUUUCAGUUA | 0.131 ± 0.028 | 0.00308 ± 0.0026 | – |
| UCCUGGAUCAGCUUGGAUAGUAUUUAGAAA | 0.0109 ± 0.0051 | 0.00249 ± 0.0024 | – |
| UCCUGCUACAGCUUGCAUAGUAAAUAGUUA | 0.17 ± 0.027 | 0.00532 ± 0.0029 | – |
| UCCUGGAUGAGCUUGCAUAGUAUUUAGUCUA | 0.0419 ± 0.013 | 0.00413 ± 0.0026 | – |
| UCCUCCUACAGCUUGCAUAUAUUUAGUUA | 0.0398 ± 0.0083 | 0.00725 ± 0.0034 | – |
| UCCUGGAUCAGCUUGCUUAGUUUUUAGUUA | 0.0369 ± 0.011 | 0.00518 ± 0.0042 | – |
| UCCUGGAUCACCUUGCAUAGUAUUUAGAUA | 0.111 ± 0.025 | 0.00551 ± 0.005 | – |
| UCCUGGAUGAGGAUGCAUAGUAUUUAGAAA | 0.0101 ± 0.0046 | 0.0024 ± 0.0024 | – |
| UCCUCCUACAGCUUGCAUAGUAUAUACAAA | 0.0968 ± 0.025 | 0.00313 ± 0.003 | – |
| UCCUCGUACAGCUUGCAUAGUAUUUAGAAA | 0.131 ± 0.024 | 0.00711 ± 0.0033 | – |
| UCCUGGAUCAGCUUGCAUAGUAUUGAGUUA | 0.227 ± 0.039 | 0.00662 ± 0.0024 | – |
| UCCUCCUACAGCUUGCAUAGUAUAUACUUA | 0.0976 ± 0.028 | 0.00304 ± 0.0025 | – |
| UCCUGGAACAGCUUGCAUUGUAUUUUGUUA | 0.102 ± 0.013 | 0.00509 ± 0.0026 | – |
| UCCUGCUACAGCUUGCAUAGUAUUAACUUA | 0.0306 ± 0.0076 | 0.00397 ± 0.0027 | – |
| UCCUGGAUGAGCUUGCAAAGUAAUUAGUUA | 0.0348 ± 0.0091 | 0.00431 ± 0.0022 | – |
| UCCUGGUACACCUUGCAUAGUAUUAAGUUA | 0.218 ± 0.066 | 0.00356 ± 0.0032 | – |
| UCCUGCUACAGCUUGGAUAGUAUUUAGAAA | 0.0121 ± 0.0049 | 0.00242 ± 0.0021 | – |
| UCCUCCUACACCUUGCAUAGUAUUUUGUUA | 0.101 ± 0.026 | 0.00451 ± 0.0027 | – |
| UCCUCCUACAGCUUGCAUAAGUAUUUAGUUA | 0.0109 ± 0.0055 | 0.00345 ± 0.0019 | – |
| UCCUGCUACAGCAUGCAUAGAAUUUAGUUA | 0.0922 ± 0.021 | 0.00243 ± 0.002 | – |
| UCCUCGUACAGCUUCCAUAGUAUUUAGUUA | 0.0687 ± 0.018 | 0.00339 ± 0.0014 | – |
| UCCUGCUUCAGCUUGCAUAGAAUUUAGUUA | 0.0587 ± 0.011 | 0.00544 ± 0.0015 | – |
| UCCUGGAUGUGCUUGCAUAGUAUUUAGCUUA | 0.113 ± 0.028 | 0.00517 ± 0.003 | – |
| UCCUGGAUGUGCUUGCAUAGUAUUCAGUUA | 0.0572 ± 0.015 | 0.00279 ± 0.0024 | – |
